The record followed here is article PMC4666376, “Characterisation of aptamer–target interactions by branched selection and high-throughput sequencing of SELEX pools”.

In this assay the target is PAI-1 wild type, active (human, UniProt P05121 24-402). The experiment in a line: branched SELEX with high-throughput sequencing; PAI-1 immobilised on polyclonal anti-PAI-1 antibody; HBS (10 mM HEPES pH 7.4, 140 mM NaCl), 2 mM MgCl2, 2 mM CaCl2, 0.1% BSA; RNA pool 100 nM; PAI-1 captured on antibody-coated wells; 45 min; binding temperature not stated (PAI-1 capture at room temperature); high values mean tight binding.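 Note: Pool frequency after one selection round with this target divided by frequency before selection.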 As to conditions: protein: recombinant; tags: N-terminal His6; structured_RNA; 2'-F pyrimidines.
PAI-1 wild type, active, sequence (P05121 24-402): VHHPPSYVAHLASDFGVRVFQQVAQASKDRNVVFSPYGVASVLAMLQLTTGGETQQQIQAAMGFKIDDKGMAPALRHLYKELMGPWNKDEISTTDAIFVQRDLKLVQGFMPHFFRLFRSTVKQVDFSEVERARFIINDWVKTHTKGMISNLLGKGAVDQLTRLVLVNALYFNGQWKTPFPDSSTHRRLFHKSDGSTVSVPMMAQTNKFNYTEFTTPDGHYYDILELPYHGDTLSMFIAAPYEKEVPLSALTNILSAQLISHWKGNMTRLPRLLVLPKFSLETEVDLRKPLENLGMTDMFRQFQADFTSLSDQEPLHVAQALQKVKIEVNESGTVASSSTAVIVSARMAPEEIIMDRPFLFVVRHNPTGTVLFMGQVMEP
For the sequence “GGGGCCACCAACGACAUUAAGUUCGUCCCCGUAAGCUCUUACGGGGUCUAUGCGUUGAUAUAAAUAGUGCCCAUGGAUC”, the binding signal stood at 5.92 enrichment factor.

As for “GGGGCCACCAACGACAUUGCCGUAGGAAUUCGUCCUGAGUUCCGAUCAAUAGCGUUGAUAUAAAUAGUGCCCAUGGAUC”, the binding signal stood at 0.74 enrichment factor.

Turning to “GGGGCCACCAACGACAUUGAGCUACGGCUAAGCCGCUAUAGUCUUCAGGAAUCGUUGAUAUAAAUAGUGCCCAUGGAUC”, the binding signal stood at 0.33 enrichment factor. Consider “GGGGCCACCAACGACAUUCUGGGCCGUAGGCGAUAUUAGCCGAUCCCAGAAGAGUUGAUAUAAAUAGUGCCCAUGGAUC”, for which the binding signal turned out to be 1.43 enrichment factor. Turning to “GGGGCCACCAACGACAUUGCGCUACGAUCAAAACACGUAGUAGUGCAACGAAUGUUGAUAUAAAUAGUGCCCAUGGAUC”, the binding signal is 0.29 enrichment factor. Consider “GGGGCCACCAACGACAUUCCGCUCAUGAUCUGUUAUCAUGAGUGCGUAGUACCGUUGAUAUAAAUAGUGCCCAUGGAUC”, for which the binding signal stood at 1.08 enrichment factor. For “GGGGCCACCAACGACAUUACGAACUUGUAGGCACGAAUACGCCGACCUCUAAUGUUGAUAUAAAUAGUGCCCAUGGAUC”, the binding signal stood at 1.25 enrichment factor.
